Results reported in publication PMC4336329 (PLoS ONE, 2015).
Hit rate of the full screen: of about 310,000 compounds, about 14,000 (4.5%) showed an effect of 50% or more. Effects have a minus sign here. This excerpt belongs to a sample that is enriched for strong results.

The compounds below were run against human ether-à-go-go-related gene (hERG) potassium channel (human, UniProt Q12809) (assay: primary screen, population patch clamp on CHO cells stably expressing hERG; higher = less effect of the substance).
Chain of human ether-à-go-go-related gene (hERG) potassium channel (Q12809 whole entry, looked up): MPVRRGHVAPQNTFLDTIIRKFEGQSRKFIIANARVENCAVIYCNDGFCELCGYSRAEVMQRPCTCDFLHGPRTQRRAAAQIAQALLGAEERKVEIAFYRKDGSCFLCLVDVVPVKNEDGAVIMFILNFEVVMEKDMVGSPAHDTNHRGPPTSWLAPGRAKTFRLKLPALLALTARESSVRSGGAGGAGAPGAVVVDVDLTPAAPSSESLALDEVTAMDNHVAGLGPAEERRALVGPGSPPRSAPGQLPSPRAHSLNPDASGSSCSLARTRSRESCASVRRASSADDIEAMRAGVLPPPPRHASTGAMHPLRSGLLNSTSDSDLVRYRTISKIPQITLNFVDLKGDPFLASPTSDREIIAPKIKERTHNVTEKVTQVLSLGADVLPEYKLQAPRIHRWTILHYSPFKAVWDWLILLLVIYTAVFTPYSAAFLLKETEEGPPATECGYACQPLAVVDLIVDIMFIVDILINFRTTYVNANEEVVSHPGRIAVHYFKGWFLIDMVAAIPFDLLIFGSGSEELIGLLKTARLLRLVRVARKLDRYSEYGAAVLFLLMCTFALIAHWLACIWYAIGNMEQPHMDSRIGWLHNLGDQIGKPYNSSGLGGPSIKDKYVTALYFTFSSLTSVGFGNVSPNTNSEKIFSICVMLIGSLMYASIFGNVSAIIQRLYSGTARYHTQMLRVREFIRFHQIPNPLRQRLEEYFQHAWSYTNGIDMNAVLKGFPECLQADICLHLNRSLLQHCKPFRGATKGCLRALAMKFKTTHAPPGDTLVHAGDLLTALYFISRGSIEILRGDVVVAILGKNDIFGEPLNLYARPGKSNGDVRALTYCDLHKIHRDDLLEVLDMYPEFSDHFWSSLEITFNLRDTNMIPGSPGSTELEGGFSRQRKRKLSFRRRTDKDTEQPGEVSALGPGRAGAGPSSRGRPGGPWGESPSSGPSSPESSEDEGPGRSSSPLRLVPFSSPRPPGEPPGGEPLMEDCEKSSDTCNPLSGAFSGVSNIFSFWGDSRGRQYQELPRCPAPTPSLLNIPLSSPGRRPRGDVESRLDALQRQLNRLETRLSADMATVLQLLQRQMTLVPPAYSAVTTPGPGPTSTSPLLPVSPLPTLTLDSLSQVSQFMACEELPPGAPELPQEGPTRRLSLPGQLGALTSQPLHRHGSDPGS
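Further: peak tail current of the secondary pulse compared with the same well before compound.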

SMILES	hERG current change (%, negative = inhibition) at 10uM
CC1(OC(=O)C2CCCC2)C(=O)C=C2C=C(c3ccsc3)N(C3CC3)C=C2C1=O (centres unmarked)	16.5%
COc1cc(CNS(=O)(=O)CCl)cc(OC)c1OC	12.7%
CCOc1ccc(NC(=O)CN2CCN(CC(=O)Nc3ccc(Cl)c(C(F)(F)F)c3)CC2)cc1	-57%
CCOc1ccc(NC(=O)CSc2nc3ccccc3c(=O)n2CCCC(=O)N2CCCC2)cc1	-23.8%
CN1C2CCC1CC(NC(=O)CSCc1ccc(Cl)cc1Cl)C2 (centres unmarked)	-57.4%
COc1cc(C)ccc1OCCCCNCc1ccccc1.O=C(O)C(=O)O	-0.752%
COc1cc(CNc2ncc(-c3ccc(Cl)cc3)n2C)cc(OC)c1OC.O=C(O)C(=O)O	-66.9%
CSc1nsc(SCC(=O)NCc2ccc(C)cc2)n1	10.1%
CC(C(=O)NCC(=O)Nc1ccc(F)c(F)c1F)N1CCN(Cc2ccc(C#N)cc2)CC1 (centres unmarked)	-61%
Cc1ccccc1-c1nc(SCc2ccccn2)c2c(=O)n(C)c(=O)n(C)c2n1	28.7%
O=S(=O)(Nc1cc(F)ccc1F)c1cccc2nonc12	-83.6%
CCNS(=O)(=O)c1ccc(CCC(=O)NCCC2=CCCCC2)cc1	-23.6%
CCOC(=O)C1(C)/C(=N/Nc2cccc(Cl)c2)C(=O)C(=O)N1c1ccccc1 (centres unmarked)	6.3%
Cc1cccc(C(=O)Nc2ccccc2SCC2CSc3nc4ccccc4c(=O)n32)c1 (centres unmarked)	-80.4%
Cc1noc(C(=O)Nc2c(C)nn(Cc3ccccc3)c2C)c1Cl	4.71%
CCc1c(C)nc2ncnn2c1N1CCCC(C(=O)Nc2ccc(NC(C)=O)cc2)C1 (centres unmarked)	14.2%
Cc1nc2cc(C(F)(F)F)ccc2n1C1CCN(Cc2nnnn2Cc2cccs2)CC1	-36.6%
O=C(CN1CCCCCCC1)N/N=C/c1ccc([N+](=O)[O-])o1	-52.1%
COC(=O)c1[nH]c2ccc(C)cc2c1NC(=O)CN1CCN(c2ccccc2)CC1	-13.7%
CCCCC[C@H]1CN(C2CCCCC2)C(=O)[C@@H]1CC(=O)NCc1ccc(OC)cc1	-67.4%
O=c1c(Cl)c(NCc2ccccc2Cl)cnn1C12CC3CC(CC(C3)C1)C2	-5.06%
CCOC(=O)c1sc2ncnc(NCC(c3cccs3)N(C)C)c2c1C (centres unmarked)	5.57%

SMILES	hERG current change (%, negative = inhibition) at 10uM
Cc1ccc(CNC(=O)CN2C(=O)COc3ccc(S(=O)(=O)N4CCCCC4)cc32)o1	16%
CCOC(=O)c1cnc(-n2nc(C)cc2C)nc1NCc1ccccc1	-34.7%
COc1ccc(Oc2ncccc2[N+](=O)[O-])cc1	6.57%
CCOc1ccc(NC(=O)C2CCCN(C(=O)Nc3ccccc3)C2)cc1 (centres unmarked)	2.35%
COc1ccc(C(CNC(=O)c2oc3ccccc3c2C)N2CCCC2)cc1 (centres unmarked)	-43.8%
Cc1cc(-c2nn(C)c(=O)c3ccccc23)cc(C)c1O	0.868%
Cc1cc2c(cc1C)C(=O)NC(C)(C)C2	8.73%
Cc1ccc(SC2=C(C(=O)O)CCCC2)cc1	4.25%
Cc1cc(C)c(CN2CCC(CO)(CCOc3ccccc3)CC2)cc1C	-65.2%
CC1CCCCN1C(=O)COC(=O)c1cccc(NS(=O)(=O)c2ccccc2)c1 (centres unmarked)	0.629%
O=C(c1cc(F)ccc1F)C1CCCN(C(=O)CSc2ccccn2)C1 (centres unmarked)	-31.9%
COc1ccc(CN2CCC(C(=O)N(C)CCc3ccc(OC)c(OC)c3)CC2)c(OC)c1.O=C(O)C(=O)O	-44.9%
O=C(NCCNC(=O)c1ccccn1)c1ccccc1	11.7%
COc1ccc(-c2noc(CCC(=O)NCCN(C)Cc3ccccc3)n2)cc1	-30.5%
Cc1ccc(C(=O)Nc2nc3ccccc3c(=O)s2)cc1	15.9%
COc1ccc(/C=N/NC(=O)c2cccc(NC(=O)c3ccccc3Cl)c2)cc1OC	-3.89%
Cc1ccc(-c2[nH]ncc2C(=O)c2ccc(Br)cc2)c(O)c1	-9.43%
CCOC(=O)C1=NN(c2ccc(F)cc2)C2=NC(C)=C(C(=O)OC)C(c3cccs3)N12 (centres unmarked)	-2.17%
Cc1ccc(Oc2ncc(CN3CCOCC3)s2)cc1	3.3%
COc1ccc(-c2noc(N3CCC(C(=O)NCc4ccccc4Cl)CC3)n2)cc1	-11.9%
CCN(C(=O)COc1ccc(C(=O)c2ccccc2)cc1)c1ccccc1	-18.9%
COc1cccc(NC(=O)CSc2nc3scc(C)c3c(=O)[nH]2)c1	10.5%

SMILES	hERG current change (%, negative = inhibition) at 10uM
O=C(CCN1C(=O)S/C(=C\c2cccs2)C1=O)Nc1nccs1	9.41%
O=C(CCl)NN1C(=O)NC(c2ccccc2)(c2ccccc2)C1=O	11.2%
COc1cccc(OC)c1OCCCCN1CCCCC1.O=C(O)C(=O)O	-2.55%
OC1(c2cccc(C(F)(F)F)c2)CCN(Cc2nc(-c3cnccn3)no2)CC1	-0.399%
Cc1cc(C)c2c(CN3CCN(CCO)CC3)cc(=O)oc2c1	-50.4%
O=C(NCCN1CCOCC1)c1ccc(Cl)nc1Cl	-2.02%
O=C(CN1CCN(C/C=C/c2ccccc2)CC1)NCc1ccccc1	-73.3%
CC[n+]1c(/C=C(\C)SC)sc2ccccc21.COS(=O)(=O)[O-]	3.25%
O=C(c1cccs1)N1CCN(Cc2ccccc2)CC1	-12.2%
CCOC(=O)CSc1ccc(C(=O)Nc2ccc(Cl)cc2)cn1	21.8%
CC(=O)c1ccc(N/N=C2/CCCNC2=O)cc1	11.3%
Cn1c(SC2CCCCC2=O)nnc1-c1ccccc1F (centres unmarked)	9.45%
COc1ccc(NC(=O)Nc2nnc(N3CCC(C)CC3)s2)cc1OC	-0.885%
CC(C)[C@H](NC(=O)NC1CCCc2ccccc21)C(=O)O (some centres unmarked)	-68.2%
COc1ccc2occ(C(=O)c3ccc(N=C(C)N(C)C)cc3)c2c1	-58.8%
CCOC(=O)c1sc(NC(=O)CCN2CC(C)OC(C)C2)c(C(=O)OCC)c1C.O=C(O)C(=O)O (centres unmarked)	13.9%
CC1CC1C(=O)OCC(=O)NC(=O)c1ccccc1 (centres unmarked)	6.93%
CCC(=O)N1CCN(c2ccc(NC(=O)COc3cccc(C)c3C)cc2)CC1	-12%
CCOc1ccc2c(c1)-c1c(ssc1=S)C(C)(C)N2	4.44%
CC1CCN(S(=O)(=O)c2ccc3ncn(CC(=O)N(C)Cc4ccccc4)c(=O)c3c2)CC1	-61.7%
O=C(Nc1cccc(Cl)c1)NC1CC2CCC1C2 (centres unmarked)	9.69%
COc1ccc(NC(=O)N2CCCC(c3nc(-c4ccc(OC)cc4)no3)C2)cc1 (centres unmarked)	-4.38%

SMILES	hERG current change (%, negative = inhibition) at 10uM
CCOC(=O)c1[nH]ncc1CN1CCC(Cc2cccc(OC)c2)(C(=O)OCC)CC1	-37.6%
O=C(c1ccc2c(c1)OCO2)C1CCCN(Cc2cn[nH]c2-c2cccc(F)c2)C1 (centres unmarked)	-78.1%
CC1CCN(S(=O)(=O)c2ccc3c(c2)N(CC(=O)NCCCN2CCCC(C)C2)C(=O)CS3)CC1 (centres unmarked)	-20.6%
COc1ccc2c(C)cc(N3CCN(c4ccc(F)cc4)CC3)nc2c1	-25.7%
CN(Cc1ccccc1)C(=O)c1c[nH]c2ccc(S(=O)(=O)N3CCOCC3)cc2c1=O	3.03%
Cc1cccc(NC(=O)c2nc[nH]c2C(=O)N2CCC(C)CC2)c1	1.29%
O=C(O)C(=O)O.c1ccc(CCNC2CCCCCC2)cc1	-4.67%
CCOc1ccc(Br)cc1C(=O)N/N=C/c1cccnc1	1.64%
COc1cc(C(=O)Nc2ccccc2N2CCOCC2)ccc1OCc1c(C)noc1C	-28.8%
CCOC(=O)CN1C(=O)S/C(=C/c2ccc(C)o2)C1=O	-72.7%
O=C(O)C(=O)O.O=S(=O)(c1cccc(C(F)(F)F)c1)N(CCCN1CCOCC1)Cc1cccs1	-51%
O=C(CCSc1nc(-c2ccco2)cc(C(F)(F)F)n1)NCC1CCCO1 (centres unmarked)	-8.69%
C=CCNC(=O)c1ccccc1NC(=O)C1COc2ccccc2O1 (centres unmarked)	4.92%
CN(Cc1cccs1)C(=O)c1ccc(S(=O)(=O)N2CCCCC2)cc1	-18.8%
O=C(c1ccccc1)N1CCN(c2ccc([N+](=O)[O-])c(NCc3ccco3)c2)CC1	-47.2%
O=C(Nc1ccc2c(c1)OCO2)N1CCCc2ccccc21	11.7%
COc1cccc(-c2nn(-c3ccccc3)cc2C(=O)O)c1	1.11%
O=C(c1ccco1)c1cn(Cc2ccc(Cl)cc2)c2ccccc12	15.9%
COc1ccc(NS(=O)(=O)c2cccc(C(=O)N3CCCCCCC3)c2)cc1	-28.9%
O=C(CSc1nncs1)N1CCN(C(=O)c2ccco2)CC1	5.31%
